Results as given in PubChem BioAssay (NCI).
Values joined by “and” are separate entries in the source; they are usually repeats but may differ in a detail not shown here. Identical values can stand only once. Compounds without any hit were thinned out: in the full panel of roughly 83,000, 20% have a hit.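 Note: values are percent growth. 100 is the growth of untreated cells, values between 100 and 0 indicate rising inhibition; between -100 and 0 indicates cell death.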 Active and inactive are the calls of the source.

System: HS 578T breast
Test: NCI-60 one-dose screen, 48 h (100 = growth as untreated, 0 = no growth, -100 = all killed)
Conditions: 10 µM unless noted
Description: Growth inhibition of the HS 578T human tumor cell line is measured as a screen for anti-cancer activity. Cells are grown in 96 well plates and exposed to the test compound for 48 hours. Compounds are tested at a single concentration, which is 10^-5 M for most compounds. The reported endpoint is percent growth (GI% or GIPRCNT), where numbers from 0 - 100% represent growth inhibition, and numbers from -100% - 0 represent cell death. For example, a value of 40 represents 60% growth inhibition. A value of 0 means no net growth occurred over the course of the experiment. A value of -40 indicates 40% of cells at the beginning of the experiment died by the end of the experiment. A value of -100 means all cells are dead at the end of the experiment.
NCI-60 Human Tumor Cell Lines Screen was performed using the standard one-dose NCI protocol, which is described in more detail at https://dtp.cancer.gov/discovery_development/nci-60/default.htm.
Compounds with GIPRCNT values below 10 were considered active. Activity score was based on GIPRCNT using the following formula: […]
Score is 0 for GIPRCNT values of 100 or above, 50 for GIPRCNT values of 0, and 100 for GIPRCNT values of -100.

| SMILES | growth |
| --- | --- |
| Cc1ccc(N)cc1S(=O)(=O)O | 100% (inactive) and 94.9% (inactive) |
| Oc1cccnc1CN1CCOCC1 | 115% (inactive) and 105% (inactive) |
| O=C(O)C(Cc1ccc(OS(=O)(=O)Cc2ccccc2)cc1)NS(=O)(=O)Cc1ccccc1 (stereo not given) | 106% (inactive) |
| O=COCCCc1ccccc1 | 96.6% (inactive) |
| CCNCc1ccccc1 | 102% (inactive) |
| COc1ccc(C(=O)C(O)c2ccc(OC)cc2)cc1 (stereo not given) | 112% (inactive) and 102% (inactive) |
| CCN(CC)C(CC(=O)c1ccccc1)C(=O)c1ccccc1 (stereo not given) | 113% (inactive) |
| CC(=O)c1cccc(OC(=O)c2ccccc2)c1 | 105% (inactive) |
| CCC(C)(O)CCC(C)(O)CC (stereo not given) | 108% (inactive) |
| CCOC(=O)CN1CCC(C(=O)OCC)CC1 | 106% (inactive) |
| OCCCc1ccccc1 | 106% (inactive) |
| Cc1onc(-c2c(F)cccc2Cl)c1-c1ncc(-c2ccc(Cl)cc2)o1 | 84.8% (inactive) and 57.3% (inactive) |
| CCOC(=O)NC(N)=O | 102% (inactive) and 107% (inactive) |
| CC(=O)Oc1ccc(C(c2ccc(OC(C)=O)cc2)c2ccccn2)cc1 | 31.2% (inactive) |
| O=S(=O)(O)c1ccc2cc(O)ccc2c1 | 104% (inactive) |
| CN(C=O)c1ccccc1 | 100% (inactive) |
| Nc1c(Cl)cc2c(c1Br)C(=O)c1ccccc1C2=O | 98% (inactive) |
| O=C(/C=C/C=C/c1ccc2c(c1)OCO2)N1CCCCC1 | 104% (inactive) and 94.8% (inactive) |
| CNc1ccc(Cl)cc1S(=O)(=O)c1ccccc1[N+](=O)[O-] | 96.7% (inactive) |
| CC1=CC(=O)C=CC1=Nc1ccc(N(C)C)cc1 | 109% (inactive) |

| SMILES | growth |
| --- | --- |
| CC(C)(C)OC(=O)NCCc1ccc(N)cc1 | 96% (inactive) |
| O=C1C=CC(n2cc(F)c(=O)[nH]c2=O)O1 (stereo not given) | 90.9% (inactive) |
| CC(C)(C)OC(=O)c1ccc(NCc2cc(O)ccc2O)cc1 | 30.8% (inactive) |
| O=C(OCc1ccccc1)c1ccccc1 | 105% (inactive) |
| OCc1ccccc1F | 109% (inactive) |
| O=C(O)c1ccc2c3ccc(C(=O)O)c4c(C(=O)O)ccc(c5ccc(C(=O)O)c1c25)c43 | 107% (inactive) |
| COc1cc(Cl)ccc1C | 115% (inactive) |
| COc1ccc2oc3cc(NCCN(C)C)ccc3c(=O)c2c1 | 105% (inactive) and 83.9% (inactive) |
| O=[N+]([O-])c1cccc(N=Cc2ccccc2)c1 | 110% (inactive) |
| O=C(O)C#Cc1ccc(Cl)cc1 | 93.6% (inactive) |
| N=C(N)N1CCc2ccccc2C1 | 85.9% (inactive) and 98.4% (inactive) |
| Cc1nc(Nc2ccc(Cl)cc2)c2cnn(-c3ccccc3)c2n1 | 97.9% (inactive) |
| O=C1C=CC[C@H](/C=C/c2ccccc2)O1 | 25.4% (inactive) and 19.5% (inactive) |
| Cc1ccc([N+](=O)[O-])cc1Br | 94.8% (inactive) |
| N#Cc1c(N)nc2c(c(-c3ccc(Cl)cc3)nn2-c2ccccc2)c1C#N | 83.9% [100 µM] (inactive) |
| CCN(CC)Cc1cc2[nH]c3c4ccc(Cl)cc4ncc3c2cc1OC | -7.12% (active) and 99.3% (inactive) |
| O=C1c2cccnc2-c2ncccc21 | 89.5% [100 µM] (inactive) |
| NCCSSC/C=C\CSSCCN | 93% (inactive) |
| CS(=O)(=O)OCC1NC(=O)C(COS(C)(=O)=O)NC1=O (stereo not given) | 193% (inactive) and 106% (inactive) |
| O=C(c1ccncc1)c1c(Cc2ccccc2)ccc2ccccc12 | 95.3% (inactive) |
